An excerpt weighted towards active compounds, which were near 10% of everything screened.
NIH3T3 tox: Cytotoxic Profiling in NIH 3T3 Cell Line of Diverse Libraries Using Quantitative High-Throughput Screening | Potency, µM (highest dose often 96.7 µM), actives largely listed as inhibitors | 94,000 tested, 4.3% active | NIH 3T3 viability, CellTiter-Glo ATP luminescence, 48-72 h | AID 1345082, 2018; also: nearly all actives have a fitted effect of over 55% in size
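ATP-dependent luminescence (CellTiter-Glo) served as the viability signal for NIH 3T3 cells treated with compound for 48 or 72 hr at 37 °C.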
GPT2 inh: Primary qHTS assay for inhibitors of Glutamate pyruvate transaminase 2 (GPT2) | Alanine aminotransferase 2 (Homo sapiens), Q8TD30 | Recombinant GPT2, coupled pyruvate oxidase/HRP Amplex Red fluorescence | Potency, µM (titrated, usually from 57.7 µM), hits mostly inhibitors | 100,000 tested, 0.25% active; also: nearly all actives have a fitted effect of over 60% in size
Target sequence (Q8TD30 whole entry, looked up): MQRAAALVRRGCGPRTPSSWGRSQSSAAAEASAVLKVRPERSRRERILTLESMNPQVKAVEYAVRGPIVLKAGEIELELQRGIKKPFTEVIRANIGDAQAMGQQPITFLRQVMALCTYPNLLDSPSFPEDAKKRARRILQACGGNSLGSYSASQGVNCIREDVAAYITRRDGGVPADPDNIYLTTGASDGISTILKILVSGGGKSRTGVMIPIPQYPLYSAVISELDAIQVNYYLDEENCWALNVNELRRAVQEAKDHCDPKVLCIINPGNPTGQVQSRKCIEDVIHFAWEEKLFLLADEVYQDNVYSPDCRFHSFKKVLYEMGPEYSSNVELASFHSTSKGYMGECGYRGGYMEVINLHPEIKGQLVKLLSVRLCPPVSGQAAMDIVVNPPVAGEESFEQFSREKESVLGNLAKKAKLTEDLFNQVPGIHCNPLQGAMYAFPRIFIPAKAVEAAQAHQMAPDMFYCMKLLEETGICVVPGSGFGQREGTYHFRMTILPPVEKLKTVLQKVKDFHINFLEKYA
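Fluorescence read-out: pyruvate from GPT2 turnover coupled to pyruvate oxidase, HRP and Amplex Red (0.2mM ThPP, 0.2U/mL PO and HRP, 50uM Amplex final). Substrates 250uM a-KG, 2mM L-alanine; enzyme 10ng/uL; 30 min RT.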
HEK293 tox: Cytotoxic Profiling in HEK 293 Cell Line of Diverse Libraries Using Quantitative High-Throughput Screening | HEK 293 viability, ATP luminescence (CellTiter-Glo), 48-72 h | Potency, µM (series often up to 115 µM), actives largely listed as inhibitors | 94,000 tested, 6.6% active | AID 1345083, 2018; also: nearly all actives have a fitted effect of over 60% in size
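Viability of HEK 293 cells, plated at 250 cells/well, was judged by cellular ATP after compound treatment for 48 or 72 hr. Luminescence was imaged 10 min after CellTiter-Glo addition at room temperature.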
NPR1 antag: Natriuretic polypeptide receptor (hNpr1) antagonism - Primary qHTS | Atrial natriuretic peptide receptor 1 (Homo sapiens), P16066 | HEK293 hNpr1 GloSensor cGMP, ANP-stimulated luminescence | Potency, µM (top dose mostly 46.3 µM), hits mostly inhibitors | 76,000 tested, 1.6% active | AID 1347048, 2019; calls by dose curve; also: nearly all actives have a fitted effect of over 60% in size
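HEK293 cells stably expressing human Npr1 and cGMP GloSensor pGS-40F, loaded 2 h with 2% GloSensor reagent, given compound 30 min at room temperature. Luminescence read before and 20 min after 0.1 nM hNppA.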
Luciferase inh: Firefly luciferase inhibition profiling of diverse chemical library using quantitative high-throughput screening | Luciferin 4-monooxygenase (Photinus pyralis), P08659 | purified P. pyralis luciferase, luminescence, biochemical | Potency, µM (titrated, usually from 115 µM), hits mostly inhibitors | 76,000 tested, 2.5% active; also: nearly all actives have a fitted effect of over 65% in size
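Purified P. pyralis luciferase (10nM final) in 50mM Tris acetate pH 7.5, 10mM Mg acetate, 0.01% Tween-20, 0.05% BSA with 10uM D-luciferin and 10uM ATP. Compounds titrated qHTS. Luminescence imaged on CCD.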
A number is an active result; 0 = inactive; ? = inconclusive; - = no result shown; ! = a repeat was not active. Unless noted, calls follow the shape of the dose curve; as a rule, active = well fitted curve in the direction sought with a large enough effect; inconclusive = small, poorly fitted or top-dose-only effect, or another doubt; inactive = no such curve, though single readings can be large; an effect the other way counts as inactive or inconclusive.

SMILES	NIH3T3 tox	GPT2 inh	HEK293 tox	NPR1 antag	Luciferase inh
CC1CCN(C(=O)c2cc(CN3CCC(Cc4ccccc4)CC3)on2)CC1	0	?	?	0	0
CCN1c2cc(C(=O)NCc3cccc(Br)c3)ccc2C(=O)N2CCCCC21 (centres undefined)	?	0	31.6µM	0	0
O=C(c1ccc(C(F)(F)F)cc1)N1CCN(C(=O)c2nc3cccnc3n(CCc3ccccc3)c2=O)CC1	?	0	44.7µM	-	-
CC(=O)N1CCC2(CC1)CCN(c1ncccc1C#N)CC2CO (centres undefined)	0	?	0	0	0
CC(=O)N1CCN(C(=O)C2CCc3nnc(C4CCN([S+](C)(=O)[O-])CC4)n32)CC1 (centres undefined)	0	0	0	-	-
CCC(=O)N1Cc2ccccc2CC2(CCCN(C)C2)C1 (centres undefined)	?	0	79µM	-	-
CCN1c2cc(C(=O)Nc3ccc(C(=O)OC)cc3)ccc2C(=O)N2CCCC21 (centres undefined)	0	0	?	0	0
CC(C)Cc1cnc(-c2cccnc2)[nH]1	?	0	0	-	-
Cc1nn2c(c1-c1ccccc1C(C)C)N([S+](=O)([O-])c1ccc(C(C)C)cc1)CCC2	22.4µM	0	39.8µM	?	0
COc1ccc(CNC(=O)C2CCN(c3nccc(Nc4ccccc4Cl)n3)CC2)cc1	35µM	0	25µM	-	-
CC(C)C1=NOC2(CCN(Cc3ccc(C(F)(F)F)cc3)C2)C1 (centres undefined)	0	?	?	-	-
CN1CCC(N2CCC[C@@H](O)[C@H](NC(=O)c3ccc(OCc4ccccc4)cc3)C2)CC1	?	0	79.4µM	0	0
CN1C(=O)C2(CCN(C(=O)C3(c4ccccc4)CC3)CC2)c2ccccc21	?	0	?	0	0
O=C(NCCN[S+](=O)([O-])c1cccc(C(F)(F)F)c1)c1ccc(-c2cccc(C(F)(F)F)c2)cc1	28µM	-	40µM	-	-
Cc1ccccc1OCc1nc(C2CN(C(=O)NCc3ccccc3)C2)no1	?	0	?	0	?
Cc1cccc(CC(=O)N2CCCN(c3cc(-c4ccc(Cl)cc4)[nH]n3)CC2)c1	40µM	?	?	?	0
CCn1ncc(NC(=O)Cn2ncc3cc(-c4cccc(F)c4F)ccc32)n1	0	0	0	?	?
Cc1nn(-c2ccccc2)c2c1C(C)N(C1CCN(C(=O)c3cccc(Cl)c3)C1)C2=O (centres undefined)	32µM	-	22µM	-	-
O=C(Nc1cccc(-c2nnc3n2CCCC3)c1)c1cc(C2CC2)[nH]n1	0	0	0	?	20µM
O=C(NC1CC1)c1ccc2c(c1)OCCN(c1cccc(OC(F)(F)F)c1)C2	?	0	?	?	0
CCn1cc(-c2ccc(Cl)cc2)cc1C(=O)NCCCN1CCOCC1	?	0	?	0	0
COCc1ncc(C)n1CC1CCCN(Cc2cccnc2)C1 (centres undefined)	0	0	0	-	-
O=C(c1ccccc1)N1CCCC(C(=O)N2CCC(c3nc4ccncc4[nH]3)CC2)C1 (centres undefined)	0	0	0	-	-
COc1ccc(C2(C(=O)NCc3cccc(N)c3)CCOCC2)cc1	0	-	0	-	-
CN(C)c1ccc(C(=O)N2CCC(n3cc(-c4nc(C5CC5)no4)nn3)C2)cc1 (centres undefined)	0	0	?	0	0
SMILES	NIH3T3 tox	GPT2 inh	HEK293 tox	NPR1 antag	Luciferase inh
COCCCNc1cc(-c2cccc(C(F)(F)F)c2)nc2c(C)noc12	?	0	79µM	0	0
c1cnc2nc(-c3ccsc3)[nH]c2c1	?	0	126µM!	0	?
COc1cccc(-c2ccc(S(=O)(=O)N3CCSCC3)cc2)n1	?	0	45µM	0	0
COCCn1ccc2c(C3=CCOCC3)nc(-c3cccc(C(N)=O)c3)cc21	25µM	?	?	0	0
COc1ccc(C(=O)N2CCC3(CC2)c2[nH]c4ccccc4c2CCN3C)c(OC)n1	0	0	0	0	0
O=c1n(-c2ccncc2)nc2n1CCN(Cc1ccc(OC(F)(F)F)cc1)C2	?	0	22.4µM	?	0
Cc1c(C(=O)N2CCOc3ccc(-c4ccc(N)nc4)cc3C2)ccc(S(C)(=O)=O)c1F	-	0	-	-	-
Cc1ccc(C(=O)N2CCCC2c2nc(CCOCc3ccccc3)no2)s1 (centres undefined)	?	0	?	-	-
COc1ccc(-c2cc(N3CCC(NC(=O)c4ccc(Cl)cc4)CC3)n[nH]2)cc1	?	0	44.7µM	?	0
COc1ccc(Nc2ccnc(N3CCC(C(=O)NC4CC4)CC3)n2)cc1	?	0	?	-	-
CCc1nc2c(c(-c3ccc(Cl)cc3)n1)CCN(Cc1ccns1)CC2	0	0	0	0	0
CC1(COc2cccnc2)COc2ccc(C(=O)NCCOc3ccccc3)cc2N1 (centres undefined)	?	0	?	8.91µM	?
COc1ccccc1-c1cccc(CN2CCCC(C(=O)N3CCOCC3)C2)c1 (centres undefined)	?	0	?	-	-
CCOc1cc2c(cn1)NCCN(Cc1ccccc1O)C2	0	0	?	0	0
Cc1ccc(-n2c(C3CCN(C(=O)Cc4ccccc4)CC3)n[nH]c2=O)cc1	?	0	0	0	0
O=C(NCCc1ccccc1)C1CCN(c2nccc(Nc3ccccc3F)n2)CC1	?	0	?	-	-
O=C(COc1ccccc1)N1CCC(c2n[nH]c(=O)n2Cc2ccc(F)cc2)CC1	28µM	0	?	0	0
Cc1ccc(CN2CCN(c3cc(C)nc(N)n3)CC2CCO)cc1 (centres undefined)	?	0	?	0	0
Cc1cccc(-n2nc(C)c(CCC(=O)N3CCSCC3)c2Oc2ccccc2)c1	?	0	45µM	0	0
CC(=O)N1CCN(c2ccc3nnc(C)n3n2)CC1	0	-	0	-	-
Cc1nc(-c2ccc(F)cc2)n(CC(=O)Nc2cccc(C(F)(F)F)c2)c(=O)c1CCO	22.4µM	0	20µM	?	0
COc1ccc(-c2cc(N3CCCN(C(=O)Cc4ccc(Cl)cc4)CC3)n[nH]2)cc1	?	?	45µM	0	0
Cc1ccc(C)c(S(=O)(=O)N2CCCC(Cn3c(C)nc4cccnc43)C2)c1 (centres undefined)	25µM	0	40µM	?	0
CCN1CCN(C(=O)c2cn3cc(-c4cccc(OC)c4)sc3n2)CC1	?	0	?	-	-

Screening data as filed in PubChem BioAssay.
